Assay results published in PubChem BioAssay (EPA / NIEHS).
Values joined by “and” are separate entries in the source; they are usually repeats but may differ in a detail not shown here. Equal entries are not always repeated. Records with an inconclusive call do not appear. The source holds several records for some structures; these can differ, active in one and inactive in another. Active and inactive are the calls of the source. How the source made its calls, unless noted: active means hit-call score of the fitted dose curve at least 0.9, where 1 is the maximum; inconclusive means response in the unintended direction; inactive means score below 0.9.

Assays:
[1] = TOX21_p53_BLA_p4_viability: Viability Assessment in the Tox21 HCT-116 p53 Agonism Beta-lactamase Assay, Phase 4 (AID 2283597);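 further: hits lower the luminescence signal meaning cytotoxicity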
In short: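 Following a 16 h exposure at 37C, the treated HCT116 wells were first read for the FRET ratio. They were then lysed with CellTiter-Glo, and ATP luminescence was recorded after 30 min at room temperature.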

[2] = biological target: Cellular tumor antigen p53 (Homo sapiens) (UniProt P04637); assay: TOX21_p53_BLA_p5_ratio: Tox21 HCT-116 p53 Agonism Beta-lactamase Assay, Ratio, Phase 5 (AID 2283599)
Cellular tumor antigen p53 (Homo sapiens), sequence (P04637 whole entry, looked up): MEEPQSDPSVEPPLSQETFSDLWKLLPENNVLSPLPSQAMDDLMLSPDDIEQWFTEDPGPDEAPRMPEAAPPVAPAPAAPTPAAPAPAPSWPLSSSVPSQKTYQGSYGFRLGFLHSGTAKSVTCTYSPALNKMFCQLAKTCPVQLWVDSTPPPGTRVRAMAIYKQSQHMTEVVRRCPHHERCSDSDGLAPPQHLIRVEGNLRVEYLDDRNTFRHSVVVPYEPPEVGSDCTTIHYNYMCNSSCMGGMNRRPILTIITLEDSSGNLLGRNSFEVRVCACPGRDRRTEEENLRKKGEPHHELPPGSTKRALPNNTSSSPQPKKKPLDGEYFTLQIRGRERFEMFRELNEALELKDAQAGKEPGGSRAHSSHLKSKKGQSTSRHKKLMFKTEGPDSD
In short: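 HCT-116 cells carrying a p53-inducible beta-lactamase reporter were seeded at 4000 cells/well and dosed after 5 h with compound in DMSO (217-fold dilution). After 16 h at 37C, CCF4-AM substrate was added for 2 h, and the 460/530 nm emission ratio was scored as gain-of-signal versus DMSO.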

[3] = TOX21_p53_BLA_p5_viability: Viability Assessment in the Tox21 HCT-116 p53 Agonism Beta-lactamase Assay, Phase 5 (AID 2283600)
In short: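 After the 460/530 nm beta-lactamase measurement, the wells received an ATP-detection luciferase reagent; signal was read 30 min later at RT. Compound treatment lasted 16 h on cells pre-incubated 5 h post-seeding.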

[4] = biological target: Cellular tumor antigen p53 (Homo sapiens) (UniProt P04637); assay: TOX21_p53_BLA_p4_ratio: Tox21 HCT-116 p53 Agonism Beta-lactamase Assay, Ratio, Phase 4 (AID 2283601)
In short: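 HCT116 cells carrying an inducible beta-lactamase reporter were plated at 4000 cells/well, rested 5 h, then exposed to compounds in DMSO (217-fold dilution) for 16 h at 37C. CCF4-AM substrate was loaded 2 h at room temperature; 460/530 nm emission ratio scored gain-of-signal versus DMSO.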

[5] = Tanguay_ZF_120hpf_MORT_legacy: (Legacy) Oregon State University Tanguay Lab 120 Hour Post-fertilization zebrafish Assay for Mortality (AID 2283633);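 on AC50: fitted as increase in binary mortality versus DMSO negative control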
In short: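 Static waterborne exposure from 6 to 120 hpf at 28C of single dechorionated wild-type (5D) embryos per well, 0.64% DMSO final. Death recorded present/absent by brightfield at 24 and 120 hpf.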

[6] = Tanguay_ZF_120hpf_YSE_legacy: (Legacy) Oregon State University Tanguay Lab 120 Hour Post-fertilization zebrafish Assay for Yolk Sac Edema (AID 2283634);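 on AC50: actives raise the incidence of yolk sac edema above the DMSO baseline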
In short: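 Presence or absence of yolk sac edema was recorded at 120 hpf in surviving larvae. These were wild-type Tropical 5D embryos, chorion removed at 4 hpf, held in static exposure at 28C from 6 hpf with 0.64% DMSO vehicle.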

[7] = Tanguay_ZF_120hpf_AXIS_legacy: (Legacy) Oregon State University Tanguay Lab 120 Hour Post-fertilization zebrafish Assay for Body Axis Malformation (AID 2283635);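 on AC50: potency for an increased fraction of larvae scored with body axis malformation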
In short: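 Binary scoring of axis defects at 120 hpf under brightfield, fitted positive versus DMSO. Tropical 5D embryos, chorion removed by pronase at 4 hpf, were singly exposed in sealed, dark plates at 28C from 6 hpf; DMSO 0.64% final.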

[8] = Tanguay_ZF_120hpf_EYE_legacy: (Legacy) Oregon State University Tanguay Lab 120 Hour Post-fertilization zebrafish Assay for Eye Malformation (AID 2283636)
In short: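 Dechorionated wild-type Tropical 5D zebrafish embryos were exposed statically from 6 hpf, one per well, to 120 hpf at 28C in sealed, foil-covered plates with 0.64% DMSO. Eye malformation was scored present/absent by brightfield microscopy against DMSO controls.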

[9] = Tanguay_ZF_120hpf_SNOU_legacy: (Legacy) Oregon State University Tanguay Lab 120 Hour Post-fertilization zebrafish Assay for Snout Malformation (AID 2283637)
In short: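 Tropical 5D wild-type zebrafish embryos, dechorionated with pronase at 4 hpf, were exposed singly from 6 hpf to 120 hpf statically at 28C in 0.64% DMSO. Snout malformation was scored present/absent by brightfield microscopy, fitted against DMSO.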

[10] = Tanguay_ZF_120hpf_JAW_legacy: (Legacy) Oregon State University Tanguay Lab 120 Hour Post-fertilization zebrafish Assay for Jaw Malformation (AID 2283638);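 on AC50: active means more embryos with jaw malformation than DMSO controls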
In short: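 Binary jaw-malformation call at 120 hpf by brightfield microscopy. Embryos (Tropical 5D strain, chorion removed at 4 hpf) were dosed statically at 6 hpf, one per well, at 28C with 0.64% DMSO. Embryos that died were not scored.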

[11] = Tanguay_ZF_120hpf_PE_legacy: (Legacy) Oregon State University Tanguay Lab 120 Hour Post-fertilization zebrafish Assay for Pericardial Edema (AID 2283640);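 on AC50: potency for increased incidence of pericardial edema versus DMSO baseline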
In short: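 Scoring was binary, by brightfield microscopy at 120 hpf, and skipped where mortality occurred. Wild-type embryos were kept under sealed, foil-covered static exposure at 28C in 0.64% (vol/vol) DMSO.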

[12] = Tanguay_ZF_120hpf_BRAI_legacy: (Legacy) Oregon State University Tanguay Lab 120 Hour Post-fertilization zebrafish Assay for Brain Malformation (AID 2283641)
In short: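 Binary brightfield scoring of brain malformation at 120 hpf in Tropical 5D larvae held under static exposure at 28C (0.64% v/v DMSO), non-mortality endpoints skipped if dead. Positive control: 5uM trimethyltin chloride; fit versus DMSO.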

[13] = Tanguay_ZF_120hpf_SOMI_legacy: (Legacy) Oregon State University Tanguay Lab 120 Hour Post-fertilization zebrafish Assay for Somite Malformation (AID 2283647)
In short: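 Binary somite-defect scoring at 120 hpf, omitted for embryos that died, in wild-type (Tropical 5D) zebrafish with chorion removed by pronase at 4 hpf; static exposure began 6 hpf, single embryos per well, 28C, 0.64% DMSO; fitted positive versus DMSO.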

[14] = Tanguay_ZF_120hpf_PFIN_legacy: (Legacy) Oregon State University Tanguay Lab 120 Hour Post-fertilization zebrafish Assay for Pectoral Fin Malformation (AID 2283648);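 further: each larva judged yes or no for fin defect by brightfield with dead larvae skipped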
In short: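 Tropical 5D wild-type embryos, dechorionated with pronase at 4 hpf, were placed singly in wells at 6 hpf and statically exposed until 120 hpf at 28C, sealed and dark, with 0.64% (vol/vol) final DMSO; pectoral fin malformation scored present/absent.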

[15] = Tanguay_ZF_120hpf_CFIN_legacy: (Legacy) Oregon State University Tanguay Lab 120 Hour Post-fertilization zebrafish Assay for Caudal Fin Malformation (AID 2283649)
In short: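 Binary brightfield scoring of caudal fin defects at 120 hpf after static, light-shielded exposure at 28C from 6 hpf. Tropical 5D embryos, chorion removed with pronase at 4 hpf, final DMSO 0.64%.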

[16] = Tanguay_ZF_120hpf_PIG_legacy: (Legacy) Oregon State University Tanguay Lab 120 Hour Post-fertilization zebrafish Assay for Pigmentation Malformation (AID 2283650)
In short: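 Tropical 5D wild-type zebrafish embryos, dechorionated with pronase at 4 hpf, were exposed singly from 6 hpf to 120 hpf statically at 28C in sealed, dark plates with 0.64% DMSO; pigmentation scored present/absent by brightfield microscopy, fitted against DMSO.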

[17] = Tanguay_ZF_120hpf_CIRC_legacy: (Legacy) Oregon State University Tanguay Lab 120 Hour Post-fertilization zebrafish Assay for Circulatory Malformation (AID 2283651)
In short: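 Read-out: presence or absence of circulatory malformation at 120 hpf, scored by brightfield microscopy, fitted in the gain-of-signal direction against DMSO baseline. Wild-type 5D larvae were exposed from 6 hpf after enzymatic chorion removal.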

[18] = Tanguay_ZF_120hpf_SWIM_legacy: (Legacy) Oregon State University Tanguay Lab 120 Hour Post-fertilization zebrafish Assay for Swim Bladder Malformation (AID 2283654);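 further: swim bladder malformation in each larva scored yes or no under brightfield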
In short: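 Dechorionated Tropical 5D wild-type embryos, placed singly from 6 hpf, were statically exposed at 28C to 120 hpf with 0.64% DMSO final; swim bladder malformation was scored present/absent by brightfield microscopy, gain of signal relative to DMSO controls.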

[19] = Tanguay_ZF_120hpf_OTIC_legacy: (Legacy) Oregon State University Tanguay Lab 120 Hour Post-fertilization zebrafish Assay for Otic Vesicle Malformation (AID 2283639)
In short: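 Embryos from 5D wild-type adults exposed in plates; DMSO 0.64% v/v final. Sealed, light-protected, 28C, static to 120 hpf. Otic vesicle malformation recorded as binary endpoint; gain-of-signal fitted vs DMSO.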

[20] = read-out: solute carrier (SLC22A6), SLC22A6 (gene 9356); assay: LTEA_HepaRG_SLC22A6: Life Technologies and Expression Analysis (LTEA) Assay for solute carrier (SLC22A6) using HepaRG (AID 2283653; active means hit-call score of the fitted dose curve at least 0.9, where 1 is the maximum; inactive means score below 0.9); conditions: mRNA level, 48 h; actives raise or lower the signal
In short: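 SLC22A6 transcript was measured by TaqMan qRT-PCR, normalized to three housekeeping genes, after 48 h duplicate exposure of HepaRG cells (100 uM top, half-log steps, 0.5% DMSO); bidirectional fit against vehicle.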

CCC(C)(c1ccc(O)cc1)c1ccc(O)cc1
AC50 [1]: 77.1 µM (active) | outcome [1]: inactive | AC50 [2]: 75.7 µM (active) | outcome [2]: inactive | outcome [3]: inactive | AC50 [4]: 84.6 µM (active) and 82.3 µM (active) | AC50 [5]: 36.9 µM (active) | AC50 [6]: 41 µM (active) | AC50 [7]: 46.9 µM (active) | AC50 [8]: 46.2 µM (active) | AC50 [9]: 46.2 µM (active) | AC50 [10]: 47.3 µM (active) | AC50 [11]: 43.4 µM (active) | AC50 [12]: 50.6 µM (active) | AC50 [13]: 46.4 µM (active) | AC50 [14]: 44.7 µM (active) | outcome [15]: inactive | AC50 [16]: 43.2 µM (active) | AC50 [17]: 42.7 µM (active) | AC50 [18]: 43.1 µM (active)

c1cc2ccc3cccc4ccc(c1)c2c34
outcome [1]: inactive | outcome [2]: inactive | outcome [3]: inactive | outcome [4]: inactive | outcome [5]: inactive | outcome [6]: inactive | outcome [7]: inactive | outcome [8]: inactive | outcome [9]: inactive | outcome [19]: inactive | outcome [11]: inactive | outcome [12]: inactive | outcome [15]: inactive | outcome [16]: inactive | outcome [17]: inactive | outcome [18]: inactive

O=C(N[C@H]1CN2CCC1CC2)c1cc2ccoc2cn1
outcome [1]: inactive | outcome [2]: inactive | outcome [3]: inactive | outcome [4]: inactive | outcome [5]: inactive | outcome [6]: inactive | outcome [7]: inactive | outcome [8]: inactive | outcome [9]: inactive | outcome [19]: inactive | outcome [11]: inactive | outcome [12]: inactive | outcome [13]: inactive | outcome [14]: inactive | outcome [15]: inactive | outcome [16]: inactive | outcome [17]: inactive | outcome [18]: inactive

Cc1cccc(C)c1N
outcome [1]: inactive | outcome [2]: inactive | outcome [4]: inactive | outcome [5]: inactive | outcome [6]: inactive | outcome [7]: inactive | outcome [8]: inactive | outcome [9]: inactive | outcome [11]: inactive | outcome [15]: inactive | outcome [16]: inactive | outcome [17]: inactive | outcome [18]: inactive

O=S(=O)(O)C(F)(F)C(F)(F)C(F)(F)C(F)(F)C(F)(F)C(F)(F)F
outcome [1]: inactive | outcome [2]: inactive | outcome [5]: inactive | outcome [6]: inactive | outcome [7]: inactive | outcome [8]: inactive | outcome [9]: inactive | outcome [19]: inactive | AC50 [12]: 14.9 µM (active) | outcome [13]: inactive | outcome [14]: inactive | outcome [16]: inactive | outcome [17]: inactive | outcome [18]: inactive

CCCCCCCCCc1ccc(O)cc1
outcome [1]: inactive | outcome [2]: inactive | outcome [3]: inactive | outcome [4]: inactive | outcome [5]: inactive | outcome [6]: inactive | outcome [8]: inactive | outcome [9]: inactive | outcome [19]: inactive | outcome [11]: inactive | outcome [13]: inactive | outcome [15]: inactive | outcome [16]: inactive | outcome [20]: inactive | outcome [18]: inactive

COc1ccc(O)c(C(C)(C)C)c1
outcome [1]: inactive | outcome [2]: inactive | AC50 [4]: 86.1 µM (active) | outcome [4]: inactive | outcome [5]: inactive | outcome [6]: inactive | outcome [7]: inactive | outcome [8]: inactive | outcome [9]: inactive | outcome [10]: inactive | outcome [11]: inactive | outcome [12]: inactive | outcome [13]: inactive | outcome [14]: inactive | outcome [15]: inactive | outcome [16]: inactive | outcome [18]: inactive

CCCN(CCC)N=O
outcome [1]: inactive | outcome [2]: inactive | outcome [4]: inactive | outcome [5]: inactive | outcome [6]: inactive | outcome [7]: inactive | outcome [8]: inactive | outcome [9]: inactive | outcome [11]: inactive | outcome [13]: inactive | outcome [14]: inactive | outcome [15]: inactive | outcome [16]: inactive | outcome [17]: inactive | outcome [18]: inactive
